Source: PMC7862700, “An all-to-all approach to the identification of sequence-specific readers for epigenetic DNA modifications on cytosine”

Target: T1, ETV7 (Homo sapiens, UniProt Q9Y603 1-341)
T1 sequence: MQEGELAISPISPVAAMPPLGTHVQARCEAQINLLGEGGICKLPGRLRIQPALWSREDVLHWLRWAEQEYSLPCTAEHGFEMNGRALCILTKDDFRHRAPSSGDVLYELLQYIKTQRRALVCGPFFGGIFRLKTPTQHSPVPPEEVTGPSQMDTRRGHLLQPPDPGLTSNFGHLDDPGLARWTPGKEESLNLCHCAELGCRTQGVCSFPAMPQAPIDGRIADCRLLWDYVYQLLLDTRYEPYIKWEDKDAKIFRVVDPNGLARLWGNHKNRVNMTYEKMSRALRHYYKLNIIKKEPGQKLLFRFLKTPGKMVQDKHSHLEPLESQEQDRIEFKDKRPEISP
Test: DAPPL (digital affinity profiling via proximity ligation, sequencing); 10 mM Tris-HCl pH 7.5, 50 mM NaCl, 1 mM DTT, 4% glycerol, room temperature, 30 min; GST-TFs on glutathione beads, 16-mer random dsDNA library, 0.1% formaldehyde crosslink after washing; high values mean tight binding
Conditions: protein: recombinant; tags: N-terminal GST; dsDNA, one strand shown
How it was run: (§1)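 Human transcription factors carrying a GST fusion were produced in yeast, bound to glutathione beads, tagged with DNA barcodes and pooled together with a tag-only sample. Each pool was held with 200 nmole of a random double-stranded 16-mer DNA library in Tris/NaCl/DTT/glycerol buffer for 30 min at room temperature, then washed, crosslinked in 0.1% formaldehyde, proximity-ligated with BsaI/T4 ligase (1 h, 37 °C), PCR-amplified and sequenced on an Illumina NextSeq500. Binding signal is the read frequency of each hexamer for a given factor divided by its frequency in the tag-only sample.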

Q: For CACCCA, which binding signal is on record?
A: 1.03 fold enrichment (6-mer frequency, TF over GST control)

Q: Which binding signal does the source give for AATGTG here?
A: 1.02 fold enrichment (6-mer frequency, TF over GST control)

Q: Which binding signal does the source give for GCGTTG here?
A: 1.01 fold enrichment (6-mer frequency, TF over GST control)

Q: For CCCGCG, which binding signal is on record?
A: 1.03 fold enrichment (6-mer frequency, TF over GST control)

Q: GCAGCC was tested. Which binding signal did it give?
A: 1.02 fold enrichment (6-mer frequency, TF over GST control)

Target: T2, ELF5 (Homo sapiens, UniProt Q9UKW6-2 1-255)
T2 sequence: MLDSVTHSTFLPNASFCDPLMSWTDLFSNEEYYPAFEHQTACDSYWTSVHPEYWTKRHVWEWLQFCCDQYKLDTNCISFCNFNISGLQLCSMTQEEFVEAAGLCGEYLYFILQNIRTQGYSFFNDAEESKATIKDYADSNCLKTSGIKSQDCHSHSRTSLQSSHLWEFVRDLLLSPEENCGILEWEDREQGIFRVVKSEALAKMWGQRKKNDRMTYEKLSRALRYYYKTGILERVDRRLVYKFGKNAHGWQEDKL
Test: as above
Conditions: protein: recombinant; tags: N-terminal GST; dsDNA, one strand shown
How it was run: as §1

Q: GATACA was tested. Which binding signal did it give?
A: 1 fold enrichment (6-mer frequency, TF over GST control)

Q: With ATGCGT as the sequence, how does the binding signal read?
A: 1.03 fold enrichment (6-mer frequency, TF over GST control)

Q: How did the binding signal turn out when CACACC was run?
A: 1.03 fold enrichment (6-mer frequency, TF over GST control)

Q: With TTGACG as the sequence, how does the binding signal read?
A: 1.07 fold enrichment (6-mer frequency, TF over GST control)

Q: How did the binding signal turn out when TGTCAA was run?
A: 1.01 fold enrichment (6-mer frequency, TF over GST control)

Q: Which binding signal does the source give for AGTTTT here?
A: 1.01 fold enrichment (6-mer frequency, TF over GST control)

Q: Which binding signal does the source give for GTTTGT here?
A: 1.03 fold enrichment (6-mer frequency, TF over GST control)

Q: GACGAC was tested. Which binding signal did it give?
A: 1.02 fold enrichment (6-mer frequency, TF over GST control)

Target: T3, ETV3 (Homo sapiens, UniProt P41162-2 1-143)
T3 sequence: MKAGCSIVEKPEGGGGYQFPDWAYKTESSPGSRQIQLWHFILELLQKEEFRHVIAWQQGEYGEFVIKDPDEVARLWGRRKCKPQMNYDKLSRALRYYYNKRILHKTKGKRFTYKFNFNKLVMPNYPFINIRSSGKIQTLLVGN
Test: as above
Conditions: protein: recombinant; tags: N-terminal GST; dsDNA, one strand shown
How it was run: as §1

Q: Which binding signal does the source give for GATACA here?
A: 1.01 fold enrichment (6-mer frequency, TF over GST control)

Q: Which binding signal does the source give for CAAGCT here?
A: 1.02 fold enrichment (6-mer frequency, TF over GST control)

Q: Which binding signal does the source give for CGCGGC here?
A: 1.04 fold enrichment (6-mer frequency, TF over GST control)

Q: How did the binding signal turn out when TGGCCA was run?
A: 1 fold enrichment (6-mer frequency, TF over GST control)

Q: With AGGCCC as the sequence, how does the binding signal read?
A: 1.01 fold enrichment (6-mer frequency, TF over GST control)

Q: With TGATTG as the sequence, how does the binding signal read?
A: 1.05 fold enrichment (6-mer frequency, TF over GST control)

Q: TGTCAA was tested. Which binding signal did it give?
A: 1.08 fold enrichment (6-mer frequency, TF over GST control)

Q: With ACCGTT as the sequence, how does the binding signal read?
A: 1.01 fold enrichment (6-mer frequency, TF over GST control)

Q: CATGGC was tested. Which binding signal did it give?
A: 1.05 fold enrichment (6-mer frequency, TF over GST control)

Q: With AGTTTT as the sequence, how does the binding signal read?
A: 1.07 fold enrichment (6-mer frequency, TF over GST control)

Q: How did the binding signal turn out when GTTTGT was run?
A: 1.06 fold enrichment (6-mer frequency, TF over GST control)

Q: Which binding signal does the source give for GCCGCA here?
A: 1 fold enrichment (6-mer frequency, TF over GST control)

Q: Which binding signal does the source give for ACTCGG here?
A: 1.04 fold enrichment (6-mer frequency, TF over GST control)

Q: With CCCGCG as the sequence, how does the binding signal read?
A: 1.01 fold enrichment (6-mer frequency, TF over GST control)

Q: How did the binding signal turn out when GTGGCA was run?
A: 1 fold enrichment (6-mer frequency, TF over GST control)

Q: How did the binding signal turn out when GCAGCC was run?
A: 1 fold enrichment (6-mer frequency, TF over GST control)

Target: ETV6 (Homo sapiens, UniProt P41212 1-452)
Test: as above
Conditions: protein: recombinant; tags: N-terminal GST; dsDNA, one strand shown
How it was run: as §1

Chain of ETV6 (P41212 whole entry): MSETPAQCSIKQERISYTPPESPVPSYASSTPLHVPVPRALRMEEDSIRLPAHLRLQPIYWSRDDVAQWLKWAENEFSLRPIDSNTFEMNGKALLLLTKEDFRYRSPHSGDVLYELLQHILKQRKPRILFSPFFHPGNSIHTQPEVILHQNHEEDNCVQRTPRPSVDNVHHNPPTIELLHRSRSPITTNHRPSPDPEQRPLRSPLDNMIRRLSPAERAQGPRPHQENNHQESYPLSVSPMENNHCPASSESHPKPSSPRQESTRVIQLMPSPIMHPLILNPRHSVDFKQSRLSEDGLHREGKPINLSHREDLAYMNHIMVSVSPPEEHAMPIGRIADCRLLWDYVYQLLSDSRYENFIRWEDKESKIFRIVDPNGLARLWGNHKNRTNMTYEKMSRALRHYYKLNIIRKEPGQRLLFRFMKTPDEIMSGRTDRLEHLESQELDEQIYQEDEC

Q: Which binding signal does the source give for TCAGCC here?
A: 1.01 fold enrichment (6-mer frequency, TF over GST control)

Q: Which binding signal does the source give for CGCGGC here?
A: 1.15 fold enrichment (6-mer frequency, TF over GST control)

Q: How did the binding signal turn out when TGGCCA was run?
A: 1.09 fold enrichment (6-mer frequency, TF over GST control)

Q: Which binding signal does the source give for CACACC here?
A: 1.01 fold enrichment (6-mer frequency, TF over GST control)

Q: With TTGACG as the sequence, how does the binding signal read?
A: 1.15 fold enrichment (6-mer frequency, TF over GST control)

Q: TGATTG was tested. Which binding signal did it give?
A: 1.04 fold enrichment (6-mer frequency, TF over GST control)

Q: For TGTCAA, which binding signal is on record?
A: 1.04 fold enrichment (6-mer frequency, TF over GST control)

Q: Which binding signal does the source give for ACCGTT here?
A: 1 fold enrichment (6-mer frequency, TF over GST control)

Q: Which binding signal does the source give for CATGGC here?
A: 1 fold enrichment (6-mer frequency, TF over GST control)

Q: For GTTTGT, which binding signal is on record?
A: 1.11 fold enrichment (6-mer frequency, TF over GST control)

Q: CCATGG was tested. Which binding signal did it give?
A: 1.03 fold enrichment (6-mer frequency, TF over GST control)

Q: Which binding signal does the source give for CGTACG here?
A: 1.06 fold enrichment (6-mer frequency, TF over GST control)

Q: How did the binding signal turn out when GACGAC was run?
A: 1.08 fold enrichment (6-mer frequency, TF over GST control)

Q: With AATGTG as the sequence, how does the binding signal read?
A: 1.01 fold enrichment (6-mer frequency, TF over GST control)

Q: Which binding signal does the source give for GTGGCA here?
A: 1.05 fold enrichment (6-mer frequency, TF over GST control)
